Sampled rows, rich in hits. Any-hit rate of the full collection: about 5.5%.
RORg inh – inhibitors of mouse ROR gamma transcriptional activity | P51450 | Drosophila S2 Gal4-RORgamma UAS-luciferase reporter, 20 h | Potency, µM (doses to about 53.6 µM), inactives show at the top dose activity change, negative = inhibition, usual class: inhibitors | 5.4% of 310,000 active | AID 2551; also: % is scaled to controls: 0 for no effect and ±100 for the full control effect; nearly all actives have a fitted effect of over 60% in size
Target sequence (P51450 whole entry, looked up, the tested form may be a part): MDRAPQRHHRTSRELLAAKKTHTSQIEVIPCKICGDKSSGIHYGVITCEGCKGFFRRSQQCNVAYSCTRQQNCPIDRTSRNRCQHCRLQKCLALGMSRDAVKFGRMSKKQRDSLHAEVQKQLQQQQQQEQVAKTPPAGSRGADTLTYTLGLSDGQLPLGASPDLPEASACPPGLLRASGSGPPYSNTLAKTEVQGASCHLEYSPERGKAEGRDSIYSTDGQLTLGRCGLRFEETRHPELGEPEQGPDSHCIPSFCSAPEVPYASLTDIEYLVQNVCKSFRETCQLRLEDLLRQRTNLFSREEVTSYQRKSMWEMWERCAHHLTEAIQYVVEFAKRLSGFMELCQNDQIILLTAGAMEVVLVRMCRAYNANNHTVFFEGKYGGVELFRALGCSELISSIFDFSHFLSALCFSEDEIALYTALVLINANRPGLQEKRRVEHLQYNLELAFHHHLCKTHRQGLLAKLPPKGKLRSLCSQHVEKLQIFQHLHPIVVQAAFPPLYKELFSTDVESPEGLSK
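ROR gamma transcriptional activity was tracked as Gal4-UAS luciferase output in stably transfected Drosophila Schneider cells, with compound added 1 hr before 700 uM copper sulfate induction and a 20 hr ambient-temperature incubation.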
BCR signal inh – inhibitors of chronic active B-cell receptor signaling; Potency, µM (top dose mostly 46.1 µM), inactives show at the highest dose activity change, negative = inhibition, most hits filed as inhibitors; ABC-DLBCL IkBa-CBG/CBR reporter, luminescence ratio, 4 h; 0.05% of 340,000 active; active = well fitted inhibition curve with a large enough effect in the signal ratio, with a control signal flat, not every such curve was filed as active; inconclusive = small, poorly fitted or top-dose-only effect, or effect the other way, or a change in a side signal; the % refers to the signal ratio;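 also: plate controls were basal doxycycline-induced cells for no effect and cells given 10 µM MG132 for full effect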
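Doxycycline induced both beetle luciferases in TMD8 lymphoma cells; IKK-driven degradation limits the IkappaBalpha-fused green signal, while red luminescence normalises for cell number and nonspecific effects. Compounds tested up to 46 uM, 4 hrs.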
Mito fusion act – inhibitors of mitochondrial division or activators of mitochondrial fusion; S. cerevisiae fusion-defective mutant growth rescue, CellTiterGlo 48 h; Potency, µM (doses to about 46.1 µM), for the others: at the top dose growth rescue (activation), most hits filed as activators; 0.23% of 320,000 active; AID 485298; also: % of control where 0% means no effect; nearly all actives have a fitted effect of over 45% in size
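Growth-rescue viability read-out: after 48 h at the non-permissive 37C in glycerol/ethanol YPEG, yeast mitochondrial fusion mutants are measured by CellTiterGlo luminescence; compounds (23 nl pinned per well) restoring growth score as division inhibitors or fusion activators.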
VP16 counter – Gal4-VP16 reporter inhibition counter-screen; Drosophila S2 Gal4-VP16 UAS-luciferase, luminescence, 20 h; Potency, µM (doses to about 53.6 µM), inactives show at the top dose activity, negative = inhibition, usual class: inhibitors; 3.5% of 310,000 active;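 also: Gal4-VP16 expression switched on by copper sulfate through the metallothionein promoter; % is scaled to controls: 0 for no effect and ±100 for the full control effect; nearly all actives have a fitted effect of over 50% in size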
a7 integrin act – integrin-mediated muscular dystrophy alleviation activation; alpha7betagal myoblasts, beta-gal FDG fluorescence, 48 h; Potency, µM (series often up to 38.3 µM), for the others: at the top dose activation, hits mostly activators; 0.064% of 350,000 active;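 also: 100% = response of the positive control SU9516; nearly all actives have a fitted effect of over 60% in size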
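alpha7betagal+/- myoblasts (passage 13, 250/well) treated 48 h at 37C with compounds at 1:260 dilution of DMSO stock. Lysed, then beta-galactosidase activity read as FDG fluorescence (ex 480/em 540) after 30 min, with pre-read for autofluorescence.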
uPA generation – blocks generation of uPA at the cell surface; cell surface uPA generation assay, qHTS; Potency, µM (doses to about 38.3 µM), without a hit: at the top dose activity change, negative = inhibition, actives largely listed as inhibitors; 0.31% of 330,000 active; active = well fitted inhibition curve with a large enough effect; inconclusive = small, poorly fitted or top-dose-only effect; inactive = no such curve, though single readings can be large or run the other way; tested in mouse RAW 264.7 cells; also: % is scaled to controls: 0 for no effect and ±100 for the full control effect; nearly all actives have a fitted effect of over 55% in size
* marks the source's active call; other numbers are inactive results; ? = inconclusive; . = no result shown; [ ] = another dose, or the depositor's remark. Unless noted, calls follow the shape of the dose curve; as a rule, active = well fitted curve in the direction sought with a large enough effect; inconclusive = small, poorly fitted or top-dose-only effect, or another doubt; inactive = no such curve, though single readings can be large; an effect the other way counts as inactive or inconclusive. Potency is read from the fitted curve at half-maximal effect.

SMILES	RORg inh	BCR signal inh	Mito fusion act	VP16 counter	a7 integrin act	uPA generation
Cc1ccccc1NC(=O)C1Cc2ccccc2CN1C(=O)c1ccco1 (centres undefined)	8%	?	5%	1%	15%	-1%
CCC1CCCCN1C(=S)NC(=O)c1cccs1 (centres undefined)	0.71µM*	?	1%	1.1µM*	4%	-3%
O=C(Nc1c[nH]c(=O)[nH]c1=O)c1cccc([N+](=O)[O-])c1	1%	2%	6%	-1%	6%	-17%
CC(C)NC(=O)c1onc(CSc2cccc3ccccc23)c1C(=O)O	18µM*	16%	3%	?	8%	7%
COc1ccc(N2CC(NC(=O)COc3cccc(C)c3)CC2=O)cc1OC (centres undefined)	.	4%	.	.	.	.
c1ccc(-c2cn3c(n2)-c2ccccc2C3)cc1	10µM*	?	-2%	?	7%	6.3µM*
C/C=C\C1=C(CO)[C@H](O)[C@H]2OC2[C@@H]1O (some centres undefined)	0%[10 µM]	.	.	8%[10 µM]	.	.
CCN(CC)c1ccc(C=Nc2ccccc2C)c(O)c1	0%	0%	1%	-3%	-2%	1%
Cc1sc2ncnc(NCC(O)c3ccc([N+](=O)[O-])cc3)c2c1C (centres undefined)	?	-9%	17%	5µM*	-56%	-1%
CCCc1cc(=O)oc2c3c(c4c(c12)OC(C)(C)C=C4)OC(C)C(C)C3O (centres undefined)	-17%	?	0%	?	-48%	1.4µM*
Clc1ccc(-c2cnc3n2CCCCC3)cc1	5.6µM*	1%	2%	?	?	2%
S=C(Nc1ccc(Cl)cc1)N1CCCCC1	10µM*	?	1%	?	7%	5%
Cc1cc(C(=O)N/N=C/c2cccc([N+](=O)[O-])c2)c2ccccc2n1	-38%	-17%	-5%	2%	8%	-2%
Cc1cc(Cl)n2c(nc3ccccc32)c1C#N	3.2µM*	?	-2%	?	-65%	-3%
Cc1ccc(S(=O)(=O)CC(CN2CCCCC2)N2CCCCC2)cc1 (centres undefined)	2.8µM*	?	-38%	-19%	-68%	10%
c1ccc(-c2noc(-c3ccc4c(c3)OCO4)n2)nc1	3.2µM*	?	-27%	3.2µM*	23%	?
NC(=O)CC(NC(=O)c1ccccc1)c1ccc(N2CCC(N3CCCC3)CC2)c([N+](=O)[O-])c1 (centres undefined)	-6%	-12%	1%	1%	-18%	3%
Cc1ccc(NC(=S)Nc2ccc3[nH]c(=O)[nH]c3c2)cc1	10µM*	2%	-1%	-23%	?	-1%
CNC1C(O)C(O[C@H]2C(O)[C@@H](OC3OC(CN)=CCC3N)[C@H](N)C[C@@H]2N)OC[C@]1(C)O (some centres undefined)	10%	.	.	-4%	.	.
O=C(OCc1ccc([N+](=O)[O-])cc1Cl)c1cnccn1	.	-2%	0%	.	-27%	3%
CC(NC(=O)Cc1ccccc1)C(c1ccccc1)N1CCOCC1 (centres undefined)	-9%	6%	-2%	3%	17%	-1%
O=C(CCN1CCOCC1)c1ccc2c(c1)OCCO2	?	?	-2%	3.2µM*	-56%	-8%
O=C(OCCCCN1C(=O)c2ccccc2C1=O)c1n[nH]c2ccccc12	-110%	?	14%	32µM*	11%	5%
O=C(Nc1ccccc1)N1CCn2c1nc1ccccc12	30%	?	26%	0%	-12%	6%
CCCCCCCCOc1ccccc1C(=O)Nc1ccc(C(=O)OCC[N+](C)(CC)CC)cc1	29%	.	.	-6%	.	.
CN(CCCN1CCOCC1)Cc1cn(C)nc1-c1ccccc1F	0%	0%	-16%	2%	12%	2%
COCCC(=O)N1CCC(Oc2ccc(C(=O)NCc3cccc(C)n3)cc2)CC1	-4%	?	0%	-5%	3%	4%
COc1cccc(/C=C/C(=O)OCC(=O)N2c3ccccc3CC2C)c1OC (centres undefined)	.	-19%	10%	.	5%	1%

Screening results from PubChem BioAssay.
